Screening data: PubChem BioAssay, several laboratories
RmlCD inh 1536: M. tuberculosis RmlC/RmlD inhibition; P9WH09+P9WH11; RmlC+RmlD coupled enzyme assay, percent inhibition; primary screen in compound mixtures; inhibition, % at 3.6 µM; 160,000 tested, 0.03% active; AID 1533; in the data active = inhibition mostly above about 34%, no sharp cut-off
Target sequence (P9WH09 whole entry, looked up): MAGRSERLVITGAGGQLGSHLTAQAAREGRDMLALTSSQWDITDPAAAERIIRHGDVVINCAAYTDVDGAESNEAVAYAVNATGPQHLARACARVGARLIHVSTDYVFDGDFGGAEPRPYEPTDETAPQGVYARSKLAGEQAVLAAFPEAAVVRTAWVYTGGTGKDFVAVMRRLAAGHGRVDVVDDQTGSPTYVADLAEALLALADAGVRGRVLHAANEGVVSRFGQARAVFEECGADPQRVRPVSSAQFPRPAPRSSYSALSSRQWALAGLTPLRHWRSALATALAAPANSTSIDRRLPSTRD
Target sequence (P9WH11 whole entry, looked up): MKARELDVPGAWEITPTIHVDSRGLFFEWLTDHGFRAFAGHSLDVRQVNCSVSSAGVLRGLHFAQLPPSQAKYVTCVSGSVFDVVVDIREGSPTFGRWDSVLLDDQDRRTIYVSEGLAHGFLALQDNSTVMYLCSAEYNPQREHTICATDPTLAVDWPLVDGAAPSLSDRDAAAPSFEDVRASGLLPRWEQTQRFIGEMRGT
DUSP3 inh: blocks human VHR1 dual specificity phosphatase; P51452; recombinant VHR phosphatase, pNPP absorbance; inhibition, % at 13.3 µM; 290,000 tested, 0.52% active; AID 1654; in the data active = inhibition above about 50%
Numbers stand for hits; - = inactive; . = no result given. The list is not random: actives were taken first. Their share in the collection is about 0.54%.

SMILES | RmlCD inh 1536 | DUSP3 inh
COc1ccc(C=O)cc1CN1CCCN(Cc2ccccc2F)S1(=O)=O | . | -
OCCCNc1c2ccccc2nc2ccccc12 | . | -
CCN1CC=C2C(C1)C(c1ccc(Cl)s1)C(C#N)=C(N)C2(C#N)C#N (stereo not drawn) | - | -
COc1ccc(Nc2nc(-c3sc(C)nc3C)cs2)cc1 | . | -
CC1CCN(S(=O)(=O)c2ccc(S(=O)(=O)NCC3COCCO3)cc2)CC1 (stereo not drawn) | . | -
CC1=C(C(=O)Nc2cc(C(=O)N(C)Cc3ccccc3)ccc2C)SCCO1 | . | 52
Nc1c(C(=O)NCC2CCCO2)sc2nc3c(c(-c4ccco4)c12)CC/C3=C\c1ccco1 (stereo not drawn) | - | 101
CCCCc1nnc(NC(=O)CSCc2cc(=O)n3cc(C)sc3n2)s1 | . | 56
COc1ccc2oc(=O)c(C(=O)NC3CCCCCC3)cc2c1 | . | 50
C=C(C)C1CC=C(C)/C(=N/NC(=O)CCC(=O)Nc2ccccc2Cl)C1 (stereo not drawn) | . | 55
Cc1cc(NC(=O)CCCN2C(=O)c3cccc4cccc(c34)C2=O)no1 | - | -
Cc1cccc(N(C(=O)CNC(=O)c2cccs2)C(C(=O)NC2CCCC2)c2cccnc2)c1 (stereo not drawn) | - | 57
COc1cccc(CNCC(O)COc2ccc(C(=O)c3ccccc3)cc2)c1 (stereo not drawn) | . | 52.0
NC(=O)N/N=C/c1coc2ccc3ccccc3c2c1=O | - | -
COc1ccc(C(=O)NCc2cc(C(C)C)no2)cc1OC1CCN(C(C)C)CC1 | . | -
O=C1CC(C(=O)N2CCc3ccccc32)CN1c1ccc(F)cc1 (stereo not drawn) | . | -
COc1cc(C(C)=O)ccc1OCc1cc(C(=O)N(C)CCC2CCCCO2)no1 (stereo not drawn) | . | 57.7
CSc1ccccc1C(=O)N1CCCCC1 | - | -
COc1ccc(CC(=O)Nc2ccccc2C(=O)N2CCOCC2)cc1 | . | -
CC1CCCCN1CCCNC(=O)c1ccc(N2CCCC2=O)cc1 (stereo not drawn) | . | -
O=C(c1ccccc1)c1ccc(OCC(O)CNCc2ccc(Cl)cc2)cc1 (stereo not drawn) | . | -
S=C(Nc1ccc(N2CCOCC2)cc1)Nc1ccc2nc(-c3ccco3)c(-c3ccco3)nc2c1 | . | 50.3
N#C/C(=C\c1cccnc1)c1nc2ccccc2[nH]1 | - | -
CCOC(=O)c1cn2nc(Oc3ccc(C#N)cc3)ccc2n1 | - | -
COc1ccccc1C(=O)NC(=O)Nc1c(C)cc(C)cc1C | . | -
SMILES | RmlCD inh 1536 | DUSP3 inh
Cc1c(CCC(=O)NCCC(=O)O)c(=O)oc2c(C)c3oc4c(c3cc12)CCCC4 | . | -
Cc1ccc(N/C(N)=N/c2nc(CSc3nnc(N)s3)cc(=O)[nH]2)cc1 | - | 53
C=C(C)C1CC=C(C)/C(=N\NC(=O)CCc2ccccc2)C1 (stereo not drawn) | - | -
CCc1ccc(-c2nc(-c3ccncc3)no2)cc1 | - | 57
CN(Cc1ccnc2ccccc12)C(=O)C1CCC(=O)N(Cc2ccccc2F)C1 (stereo not drawn) | . | -
Cc1ccc(-c2nc(Nc3ccc(O)cc3)c3ccccc3n2)cc1 | . | 50.7
O=C(NCC(=O)N(c1ccccc1)C(C(=O)NC1CCCCC1)c1cccnc1)c1cccs1 (stereo not drawn) | - | 52
Nc1nnc(-c2cc3c(ccc4ccccc43)oc2=O)s1 | - | 54
CCOc1ccc(-c2c(C(=O)N/N=C/c3c[nH]c4ccccc34)nnn2-c2nonc2N)cc1 | . | -
CN1c2ccccc2Sc2cc(N)ccc21 | . | 55
C=CCNC(=O)/C(=C/c1cccc([N+](=O)[O-])c1)NC(=O)c1ccco1 | - | -
CCc1ccc(/C([O-])=C(/C(=S)NCCN2CCOCC2)[n+]2ccccc2)cc1 | . | -
Cc1cccc(N=C2NC(=O)/C(=C/c3cccn3C)S2)c1C | - | -
CCN(Cc1ccccc1)C(=O)Cn1c(=O)n(CC(=O)N2CCCCC2)c(=O)c2sccc21 | . | -
O=C(/C=C/c1cccc(Cl)c1)NCCCN1CCOCC1 | . | -
O=S(=O)(c1ccccc1)N1N=C(c2ccccc2)CC1c1ccccc1F (stereo not drawn) | . | 53
Cc1ccc(C(=O)N/C(=C\c2ccc(-c3cccc([N+](=O)[O-])c3)o2)C(=O)NCCCN(C)C)cc1 | . | 53.9
O=[N+]([O-])c1ccc(/C=N/N=C/c2ccc([N+](=O)[O-])o2)o1 | - | -
O=C1NC2(CCCCC2)N=C1c1ccc(F)cc1 | . | -
Cc1cc(C(=O)Nc2ccccc2)c2ccccc2n1 | . | -
O=C(Cn1ncc2c([nH]c3ccccc32)c1=O)Nc1cccnc1 | . | -
COc1ccc(C(=O)NCCN2C(=O)S/C(=C\c3cccnc3)C2=O)c(OC)c1OC | . | -
CCOc1ccc(C(=O)N[C@H](C(=O)Nc2ccccc2OC)C(C)C)cc1 | . | -
CN(Cc1nc(-c2ccncc2)no1)S(=O)(=O)c1ccc(Br)cc1 | - | -
Cc1cccc(N2CCN(C(=O)Cc3ccccc3[N+](=O)[O-])CC2)c1C | . | -
SMILES | RmlCD inh 1536 | DUSP3 inh
O=c1c(Cc2ccc(Cl)cc2)c(O)ccn1Cc1ccncc1 | - | -
CCCCc1ccc(-c2nc(-c3ccncc3)no2)cc1 | - | -
Cc1cc(C)cc(OC(=O)CS(=O)c2ccc(C(F)(F)F)cc2[N+](=O)[O-])c1 (stereo not drawn) | . | -
COc1ccc(CN(CC(=O)NCc2ccc(F)cc2)C(=O)CCC(=O)Nc2cc(C)ccn2)cc1 | . | -
CCc1ccc(/C=C(\Cl)c2nc3cc(Cl)ccc3c(=O)[nH]2)cc1 | - | -
CCOc1ccccc1NC(=O)/C=C/C(N)=O | - | -
COc1cccc(C(C(=O)NC2CCCC2)N(Cc2cccnc2)C(=O)Cc2cccs2)c1 (stereo not drawn) | . | 50
Cc1ccc(S(=O)(=O)NCC(c2cccnc2)N2CCN(Cc3ccccc3)CC2)cc1 (stereo not drawn) | . | -
COC(=O)C1CN(C(=O)C(C)Oc2ccccc2Cl)c2ccccc2O1 (stereo not drawn) | . | -
Cc1ccc(NC(=O)COc2ccc(/C(N)=N/O)cc2)cc1C | . | -
O=C1/C(=C/c2ccccc2Cl)SC(=S)N1CCCC(=O)N(CCO)c1ccccc1 | . | -
O=C(NC1CCOC1)c1cc(COc2cccc(C(F)(F)F)c2)on1 (stereo not drawn) | . | 51.2
CC(=O)Nc1ccc(NC(=O)[C@H](C)NC(=O)c2ccco2)cc1 | . | -
CC(O)CNc1ccc(-c2n[nH]c(=O)c3ccccc23)cc1[N+](=O)[O-] (stereo not drawn) | . | -
O=Cc1coc2ccc3ccccc3c2c1=O | . | 56
Cc1cccc(NC(=O)N2CCCCCC2)c1 | . | -
COc1ccc(CCNc2c(C)c(C)nc3ncnn23)cc1 | - | 54.4
Cc1ccccc1C(=O)Oc1ccc2ccc(O)cc2c1 | . | -
COc1ccccc1OCc1cc(C(=O)N(C)CCC2CCCCO2)no1 (stereo not drawn) | . | -
Cc1cccc(NC(=O)N2CCCC2)c1 | - | 52
O=C(NCC1CCOCC1)c1cc(COc2cccc(C(F)(F)F)c2)on1 | . | -
CCOC(=O)c1ccc(NC(=O)CC2Sc3ncnn3C2=O)cc1 (stereo not drawn) | - | -
CC(C)(C)c1ccc(-c2csc(NNC3=NCCCCC3)n2)cc1 | . | 55
Cc1cc(N2C(=O)C(O)=C(C(=O)c3ccco3)C2c2ccc([N+](=O)[O-])cc2)no1 (stereo not drawn) | . | -
CN(C)CCCNC(=O)/C(=C\c1ccc(-c2cccc([N+](=O)[O-])c2)o1)NC(=O)c1ccccc1 | - | -
